{
  "source": "the OligoGym collection",
  "data": [
    {"target": "DCPS", "test": "pooled miR-30 sensor sort-seq; sequence = guide strand", "conditions": "shRNA", "values": [
      {"sequence": "TTACATCATTCAGTTGTCTTGG", "sensor-assay potency score (higher = more potent)": 0.191},
      {"sequence": "TTCAATACTAGGAATAAGCCGG", "sensor-assay potency score (higher = more potent)": -0.221},
      {"sequence": "TTATACACCCACTGGATGCTGA", "sensor-assay potency score (higher = more potent)": -0.178},
      {"sequence": "TTCTGCAGTCTGAAGCCGGAGA", "sensor-assay potency score (higher = more potent)": -0.8},
      {"sequence": "TAGGAAAATGATTTTGTCCCGC", "sensor-assay potency score (higher = more potent)": -0.432},
      {"sequence": "TATTCCTGTAGTCATCTCCCGT", "sensor-assay potency score (higher = more potent)": -0.287},
      {"sequence": "TTTTAGAAAATTCACTTGGAGA", "sensor-assay potency score (higher = more potent)": -0.97},
      {"sequence": "ATTCCTGTAGTCATCTCCCGTC", "sensor-assay potency score (higher = more potent)": -0.108},
      {"sequence": "TACCATTTCCAACTCCTGCCTC", "sensor-assay potency score (higher = more potent)": -0.586},
      {"sequence": "TTCTGCAGGTGTTTCTCTGTGG", "sensor-assay potency score (higher = more potent)": 0.117},
      {"sequence": "TTGTCTTGGAGGGAACAAGTGA", "sensor-assay potency score (higher = more potent)": -0.588}
    ]},
    {"target": "DCST1", "test": "pooled miR-30 sensor sort-seq; sequence = guide strand", "conditions": "shRNA", "values": [
      {"sequence": "TTCTTTGCCCTCTTGTGCCATT", "sensor-assay potency score (higher = more potent)": -1.23},
      {"sequence": "TATCCCAGGACAAAGAGCCTGC", "sensor-assay potency score (higher = more potent)": -0.178},
      {"sequence": "TTCTTCGTAGATGTTCATGGGG", "sensor-assay potency score (higher = more potent)": 0.19},
      {"sequence": "TACAAGAACATAATCTTCTGTT", "sensor-assay potency score (higher = more potent)": 0.614},
      {"sequence": "TAACAGGCAGAGACACACTAAC", "sensor-assay potency score (higher = more potent)": -1.38},
      {"sequence": "ATCGGTACTGCAGCTCTCCAGT", "sensor-assay potency score (higher = more potent)": -0.753},
      {"sequence": "TTGGGTACTAGTAGGAGGCTGG", "sensor-assay potency score (higher = more potent)": 0.466},
      {"sequence": "TAGGTCATTGTAGAGGAACAGG", "sensor-assay potency score (higher = more potent)": -1.31},
      {"sequence": "TTTGCTACTCAGCAGGTCCTTG", "sensor-assay potency score (higher = more potent)": -0.773},
      {"sequence": "TCTTCGTAGATGTTCATGGGGT", "sensor-assay potency score (higher = more potent)": -0.405},
      {"sequence": "TTGTAGAGGAACAGGATCCGCT", "sensor-assay potency score (higher = more potent)": -0.486},
      {"sequence": "TTGATCTGCAGCTCCACGGTGC", "sensor-assay potency score (higher = more potent)": -0.609}
    ]},
    {"target": "DCTN6", "test": "pooled miR-30 sensor sort-seq; sequence = guide strand", "conditions": "shRNA", "values": [
      {"sequence": "TTAGGGTGGATCACTGTCCGAG", "sensor-assay potency score (higher = more potent)": -0.692},
      {"sequence": "TTTCATAGTCTTCTTTAGGTGG", "sensor-assay potency score (higher = more potent)": -0.245},
      {"sequence": "TTTCATCAAGAAATCCAGCTGT", "sensor-assay potency score (higher = more potent)": 0.825},
      {"sequence": "TTTAGGTTGCAACAAGCCCCAA", "sensor-assay potency score (higher = more potent)": -1.26},
      {"sequence": "TTTCACTTTCTACACATACAAC", "sensor-assay potency score (higher = more potent)": -1.58},
      {"sequence": "TAGGTTTTGGTTCTGGATCTTC", "sensor-assay potency score (higher = more potent)": -0.00342},
      {"sequence": "TAATTCTTGCTTTAGGGTGGAT", "sensor-assay potency score (higher = more potent)": -0.47},
      {"sequence": "TAGATCACCGTATTCTCAGGGA", "sensor-assay potency score (higher = more potent)": 0.157},
      {"sequence": "TAAGAGTACATAAACACTGTGG", "sensor-assay potency score (higher = more potent)": -0.0797},
      {"sequence": "TTAAGAGTACATAAACACTGTG", "sensor-assay potency score (higher = more potent)": -0.096},
      {"sequence": "TTTCTACACATACAACTGCTCC", "sensor-assay potency score (higher = more potent)": -0.672}
    ]},
    {"target": "DCX", "test": "pooled miR-30 sensor sort-seq; sequence = guide strand", "conditions": "shRNA", "values": [
      {"sequence": "TTAAAGAACTTACCACACGTGG", "sensor-assay potency score (higher = more potent)": -0.728},
      {"sequence": "TCAATTATTAGTATTTAGCTGA", "sensor-assay potency score (higher = more potent)": 0.00518},
      {"sequence": "TAGAGTTTTTTGACAACCCCGG", "sensor-assay potency score (higher = more potent)": -0.351},
      {"sequence": "ATTCTTGGTGTACTCCACCTTT", "sensor-assay potency score (higher = more potent)": -0.629},
      {"sequence": "TTGATCACAATGCTGTTCCTTA", "sensor-assay potency score (higher = more potent)": 0.503},
      {"sequence": "TTGGGATTGACATTCTTGGTGT", "sensor-assay potency score (higher = more potent)": 0.0923}
    ]}
  ]
}
